Calls of active or inactive are those of the source. The rule behind the calls is not given here.

A short description of experiment [1]: alternative oxidase inhibition and growth effect – profiling panel (AID 1259412).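 For growth (% of control): growth monitored over 72 h.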 As to conditions: AOX-dependent respiration, at 500 µM; for growth (% of control): O2 uptake, measured here: growth; for O2 uptake (% of control): measured here: O2 uptake, control condition (no AOX).
Experiment [2] deals with alternative oxidase (AOX). Described as above. As to conditions: AOX-dependent respiration, at 500 µM, stronger effect = lower value.
[3] abbreviates: AOX-dependent treatment condition, stronger effect = lower value.

Take `COc1cccc(C(=O)Nc2cccc(S(=O)(=O)c3cccc(N)c3)c2)c1`: the growth (% of control) amounted to 132% in experiment [1] (setting [3]) and 112% in experiment [1] (control condition). In addition, the O2 uptake (% of control) was 105% in experiment [1] (stronger effect = lower value) and 98.1% (inactive) in experiment [2].
For `N#Cc1cccc(C(=O)Nc2cccc(I)c2)c1`, the growth (% of control) in experiment [1] (setting [3]) was determined as 103%; in experiment [1] (control condition) it was 117%. In addition, the figures for the O2 uptake (% of control) in experiment [1] (stronger effect = lower value) and in experiment [2] were 87.8% and 32.6% (active), respectively.
`N#Cc1cccc(C(=O)Nc2cccc(C(F)(F)F)c2)c1`: the growth (% of control) in experiment [1] (setting [3]) worked out at 49.7%; in experiment [1] (control condition), 90.1%. The O2 uptake (% of control) in experiment [1] (stronger effect = lower value) is 89.3%; in experiment [2], 28.9% (active).
With `COc1cccc(C(=O)Nc2cccc(C(F)(F)F)c2)c1`, the growth (% of control) was found to be 11.8% in experiment [1] (setting [3]) and 57.4% in experiment [1] (control condition). For the same compound, the O2 uptake (% of control) in experiment [1] (stronger effect = lower value) was 90.2%; in experiment [2], 37.6% (active).
`N#Cc1cccc(C(=O)Nc2ccccc2C(N)=O)c1`: the growth (% of control) was found to be 99.3% in experiment [1] (setting [3]) and 85.5% in experiment [1] (control condition). Moreover, the figures for the O2 uptake (% of control) in experiment [1] (stronger effect = lower value) and in experiment [2] were 107% and 95.7% (inactive), respectively.
`O=C(NCc1ccc2c(c1)OCO2)c1cccc(Cl)c1`: the growth (% of control) in experiment [1] (setting [3]) was found to be 55.3%; in experiment [1] (control condition) it was 72%. In addition, the O2 uptake (% of control) in experiment [1] (stronger effect = lower value) is 101%; in experiment [2] it was 14.2% (active).
Consider `O=C(Nc1cccc(F)c1)c1cccc(Br)c1`, for which the growth (% of control) in experiment [1] (setting [3]) came to 23.1%; in experiment [1] (control condition), 88%. Further, the O2 uptake (% of control) is 73.7% in experiment [1] (stronger effect = lower value) and 28.7% (active) in experiment [2].
On to `O=C(Nc1cccc(OCc2ccccc2)c1)c1cccc(Cl)c1`, for which the growth (% of control) in experiment [1] (setting [3]) was found to be 95.6%; in experiment [1] (control condition) it was 92.6%. The values for the O2 uptake (% of control) in experiment [1] (stronger effect = lower value) and in experiment [2] were 110% and 76.1% (active), respectively.
Consider `O=C(Nc1cccc(F)c1)c1cccc(F)c1`, for which the growth (% of control) in experiment [1] (setting [3]) was found to be 23%; in experiment [1] (control condition) it was 78.7%. Further, the figures for the O2 uptake (% of control) in experiment [1] (stronger effect = lower value) and in experiment [2] were 103% and 52.3% (active), respectively.
Taken in the same sequence, the figures for `O=C(NCc1ccc2c(c1)OCO2)c1ccccc1` were 56.1%, 65.8%, 99.1% and 38.6% (active).
`COc1cc(NC(=O)c2cccc(Br)c2)cc(OC)c1OC`: the growth (% of control) in experiment [1] (setting [3]) turned out to be 90.6%; in experiment [1] (control condition), 84.3%. Further, the O2 uptake (% of control) in experiment [1] (stronger effect = lower value) is 90%; in experiment [2] it was 63.6% (active).
The matching figures for `COc1cccc(C(=O)Nc2cccc(OCc3ccccc3)c2)c1`: 105%, 86.7%, 91.3% and 79% (active).
In the case of `COc1cc(NC(=O)c2ccccc2)cc(OC)c1OC`, the values for the growth (% of control) in experiment [1] (setting [3]) and in experiment [1] (control condition) were 84.6% and 76%, respectively. Also, the O2 uptake (% of control) in experiment [1] (stronger effect = lower value) was 95.8%; in experiment [2], 61.1% (active).
